# In PubChem BioAssay AID463173 (ICCB-Longwood Screening Facility, Harvard Medical School, 2010):
# About 4,300 (8.3%) of roughly 52,000 compounds were called active. No stated cut-off is given here; in the data, active means survival mostly below about 52% (no sharp cut-off); inactive means mostly above about 56%. Shown is part of a subset that was picked to be rich in actives.
# Test system: DeltatarO mutant
# Test: S. aureus survival, RN4220 and DeltatarO strains – OD600, teichoic acid synthesis inhibitors, primary screen (AID 463173)
# Conditions: S. aureus RN4220 wild type/DeltatarO growth, OD600, 18 h, active compounds read low, screened at 18.75 µg/mL (by protocol)
row,SMILES,survival
1,Nc1ccc(CN2C(=O)c3ccccc3C2=O)cc1,91% (inactive)
2,Cc1ccc2oc(=O)c3cnn(CC(=O)N4CCN(c5ccc(F)cc5)CC4)c3c2c1,106% (inactive)
3,Cc1ccc(CNC(=O)CN2C(=O)CC(c3ccc(C)c(C)c3)=Nc3ccccc32)cc1,52% (active)
4,O=C(CN(Cc1ccccc1)C(=O)Cn1nnc(-c2ccc(F)cc2)n1)NC1CCCC1,70% (inactive)
5,CCCCN(CCCC)CCNC(=O)Cn1nc(CC)n2c(cc3sc(C)cc32)c1=O,85% (inactive)
6,Cc1nc2c(-c3ccc(F)cc3)c(C)nn2c(C)c1CCC(=O)NCc1ccc(Cl)cc1,96% (inactive)
7,Cc1ccc(C(=O)N(Cc2ccc(N(C)C)cc2)CC2CCCO2)cc1 (stereo not drawn),50% (inactive)
8,CC1=C(C(=O)Nc2ccccc2C)C(c2cccnc2)n2nc(SCc3ccccc3F)nc2N1 (stereo not drawn),60% (inactive)
9,CN(C)c1ccc(CN(CC2CCCO2)C(=O)COc2ccc(Cl)cc2)cc1 (stereo not drawn),59% (inactive)
10,O=C(Nc1ccc(F)c(F)c1)c1cc(S(=O)(=O)NC2CCCCCC2)ccc1F,54% (inactive)
11,Cc1cc(C)nc(NS(=O)(=O)c2ccc(NC(=O)COc3ccc(C(C)(C)C)cc3)cc2)n1,56% (inactive)
12,COc1ccccc1NC(=O)C1CCN(c2cnccn2)CC1,54% (active)
13,CN(C)S(=O)(=O)c1ccc(C(=O)NCCSc2c(-c3ccc(Br)cc3)[nH]c3ccccc23)cc1,74% (inactive)
14,C#CCSc1nc2sc3c(c2c(=O)n1Cc1ccccc1)CCCC3,33% (active)
15,COc1ccccc1Cn1c(CNS(=O)(=O)c2ccc3c(c2)CCCC3)nc2cccnc21,96% (inactive)
16,COC(=O)c1c(C)sc(-c2c(-c3ccc(OC)c(F)c3)[nH]c3c2c(=O)n(C)c(=O)n3C)c1O,120% (inactive)
17,Cc1cccc(-c2noc(CN(C(=O)COc3ccc(C(C)C)cc3)C(C)C)n2)c1,11% (active)
18,COc1ccccc1CNc1ccc(-c2nc(C)no2)cc1[N+](=O)[O-],68% (inactive)
19,O=C(c1cnn(-c2ccc(F)cc2)c1-n1cccc1)N1CCN(c2cccc(Cl)c2)CC1,70% (inactive)
20,CCn1nnc2cc(C(=O)Nc3ccc(C)c(Cl)c3)ccc21,54% (inactive)
21,CC(C)(C)OC(=O)N1CCC(c2c(C(=O)N3CCN(c4ncccn4)CC3)cnn2-c2ccccc2)CC1,94% (inactive)
22,Cc1ccc(Cl)cc1N1CCN(S(=O)(=O)c2ccc3[nH]c4c(c3c2)CCCC4)CC1,72% (inactive)
23,COc1ccc(OC)c(NC(=O)c2ccc3c(Cl)c4c(nc3c2)CCCC4)c1,82% (inactive)
24,O=S(=O)(NCC(c1ccco1)S(=O)(=O)c1cccs1)c1ccc(F)c(C(F)(F)F)c1 (stereo not drawn),37% (active)
25,CC(C)c1ccc(Cc2cn3cc(-c4cc5ccccc5oc4=O)nc3s2)cc1,56% (inactive)
26,Cc1ccccc1NC(=O)Cn1c(=O)n(CCCCCC(=O)NCc2ccc3c(c2)OCO3)c(=O)c2sccc21,84% (inactive)
27,CCOc1ccc(C(=O)Nc2nnc(S(=O)(=O)N(CC)c3ccccc3C)s2)cc1,44% (active)
28,CCc1ccc(NC(=O)CC2C(=O)N(c3ccc(Cl)cc3)C(=O)N2Cc2ccco2)cc1 (stereo not drawn),91% (inactive)
